This is part of a sample that, as a whole, favours compounds with a hit. Of some 79,000 tested, about 15% had one in any assay. A number with no mark means an inactive call. Calls of active or inactive are those of the source. No stated cut-off is given here; in the data, active means growth inhibition above about 70%; inactive means the rest.

This passage reports growth inhibition results from PubChem BioAssay (NCI).

The assay in a line: NCI Yeast Anticancer Drug Screen. Data for the rad14 strain (AID 159).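 Further: 0% = growth of vehicle-treated control cultures.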 To be noted: S. cerevisiae rad14 strain growth inhibition; at 11.0 µM; hits give high values. An outline of the steps:
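Compound-treated yeast with a defined DNA-repair lesion; growth inhibition normalised to vehicle-treated cultures.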
As for `CNC(=O)OCc1c(COC(=O)NC)c(C)n(-c2ccc(Cl)c(Cl)c2)c1C`, the growth inhibition is 25%.

Turning to `COc1ccc2nc(N/N=C/c3sccc3C)cc(C)c2c1`, the growth inhibition is -21%.

On to `O=C(O)/C=C\C(=O)NNc1ccc(Br)cc1`, for which the growth inhibition was 99% (active).

Consider `S=c1[nH]nc(Cc2ccccc2)c(=S)[nH]1`, for which the growth inhibition is 69%.

`COc1ccc2nc3cccc([N+](=O)[O-])c3c(NCCCO)c2c1`: the growth inhibition was 99% (active).

Consider `CCN(CC)CCSc1c2ccccc2nc2cc(NCC(=O)Nc3ccccc3-c3ccccc3NC(=O)CNc3ccc4c(SCCN(CC)CC)c5ccccc5nc4c3)ccc12`, for which the growth inhibition was -12%.

As to `Cc1ccc(N(C=O)c2c([N+](=O)[O-])cc([N+](=O)[O-])c3c2=[N+]([O-])CN=3)cc1`, the growth inhibition is 30%.

In the case of `COc1ccc(C(=O)OCCc2ccccc2)cc1`, the growth inhibition was -6%.

In the case of `COc1ccc(C(=O)NCCN(C)C)c2nc3ccccc3cc12`, the growth inhibition was -9%.

In the case of `NCC(O)CSCc1ccc(Cl)cc1` (stereo unspecified), the growth inhibition was 3%.

With `CN(C)/N=N/c1nc[nH]c1C(N)=O`, the growth inhibition was 0%.

Turning to `COc1ccc(/C(=N/O)c2ccccc2C2=Nc3ccccc3C(NCc3ccccc3)O2)cc1C` (stereo unspecified), the growth inhibition was 7%.

On to `CCCC(=O)OC(OC(=O)CCC)c1ccc([N+](=O)[O-])o1`, for which the growth inhibition was 1%.

On to `O=C(/C(=C/c1ccccc1)CBr)c1ccccc1`, for which the growth inhibition was 38%.

As to `Cc1cccc(N2CCN(C(=O)/C(=C/c3ccccc3)NC(=O)c3ccccc3)CC2)c1`, the growth inhibition is 0%.

Consider `c1cc(Nc2ccc3c(c2)OCO3)c2cc(C3CCCCC3)ccc2n1`, for which the growth inhibition is 7%.

Regarding `Cc1ccc2nc(N/N=C/c3ccc(C)s3)cc(C)c2c1`, the growth inhibition was 0%.

`COc1cc(NCCCCCNC(C)C)c2ncccc2c1Cl`: the growth inhibition was 15%.

Consider `COc1ccc2cc(CN3CCC(C4CCN(Cc5ccc6cc(OC)ccc6c5)CC4)CC3)ccc2c1`, for which the growth inhibition was -22%.

As to `CC(=O)O/N=C/c1c2ccccc2cc2ccccc12`, the growth inhibition is 5%.

For `CC[C@@]1(OC(=O)CN(C)C)C(=O)OCc2c1cc1n(c2=O)Cc2cc3ccccc3nc2-1`, the growth inhibition is 44%.

Take `CC1(C)CC(=O)C(C(CC(c2ccccc2)c2cc3c(cc2O)OCO3)C2=C(O)CC(C)(C)CC2=O)=C(O)C1` (stereo unspecified): the growth inhibition was 22%.

With `CCCCCCC(CCl)c1sc(-c2csc(CCNC(=O)OC(C)(C)C)n2)nc1C(=O)OC` (stereo unspecified), the growth inhibition was 6%.

`CCOC(=O)C1=C(C)NC(C)=C(C(=O)OCC)C1c1cccc([N+](=O)[O-])c1`: the growth inhibition is -17%.

In the case of `Cc1ccc2c(/C=C/c3ccc(N(C)C)cc3)ccnc2c1C`, the growth inhibition was -11%.

Consider `O=C1C(Br)=CC(Br)(Br)C=C1Br`, for which the growth inhibition was 28%.
